These results are taken from PubChem BioAssay.

A short description of experiment [1]: compounds altering circadian rhythm period length – cell-based, LOPAC library, luminescence reporter (AID 2774; call rule not given here;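 also: values are relative to mean of DMSO wells on each plate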). The note with it: circadian reporter cells, at 7 µM, actives lie on both sides.
For experiment [2], the system named is Hepatitis C virus NS3 helicase. Kind of experiment: blockers of NS3h binding to ssDNA – biochemical, fluorescence polarization, LOPAC1280 library, primary screen (AID 687035; in the data active = inhibition above about 37%). The settings on record: Purified HCV NS3 helicase, Cy5-dT15 ssDNA binding fluorescence polarization; stronger effect = higher value; concentration not given here.
The nature of experiment [3]: compounds altering Cy5-DNA-NS3h complex signal – biochemical, LOPAC1280, artefact control for HCV NS3 helicase inhibitor project (AID 687037; call rule not given here). The note with it: Cy5-DNA-NS3h complex fluorescence interference counterscreen. (In general: A counterscreen serves to expose hits that act by an unwanted route or on another target.)
The nature of experiment [4]: viability loss in pontine glioma line – cell-based, SU-DIPG-XVII, MIPE5.0, CellTiter-Glo, qHTS, dose response (AID 1347060).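 As to AC50: cells exposed to compound for 48 hours before viability readout.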 The settings on record: CellTiter-Glo ATP luminescence. Background: In ATP-based viability assays light output follows the ATP content of the culture.
The nature of experiment [5]: viability loss in pontine glioma line – cell-based, JHH-DIPG-1, MIPE4.0, CellTiter-Glo, qHTS, dose response (AID 1347062; cut-off not given, nearly all actives have AC50 up to about 27 µM;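 as to AC50: cells exposed to compound for two days before readout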). The note with it: JHH-DIPG-1 viability, CellTiter-Glo ATP luminescence.
Experiment [6] is described as follows: viability loss in pontine glioma line – cell-based, SU-DIPG-XIII, MIPE5.0, CellTiter-Glo, qHTS, dose response (AID 1347064; cut-off not given, nearly all actives have AC50 up to about 23 µM;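 as to AC50: cells exposed to compound for 48 hours before the viability read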). The settings on record: CellTiter-Glo ATP luminescence.
Experiment [7] can be described thus: viability loss in pontine glioma line – cell-based, SU-DIPG-XXV, MIPE5.0, CellTiter-Glo, qHTS, dose response (AID 1347065).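 Also: cells exposed to compound for 48 hours before ATP readout.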 The settings on record: CellTiter-Glo ATP luminescence.
The nature of experiment [8]: growth inhibition of DIPG cells – cell-based, MIPE4.0 library, CellTiter-Glo luminescence, qHTS (AID 1347066; cut-off not given, nearly all actives have AC50 up to about 30 µM;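 also: cells exposed to compound for 48 hours before readout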). The note with it: SU-DIPG-VI viability, CellTiter-Glo ATP luminescence.
The nature of experiment [9]: JHH-DIPG-1 glioma cell viability, MIPE5.0 library, CellTiter-Glo luminescence, qHTS (AID 1347067).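 Also: cells exposed to compound for 48 hours before readout.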 The settings on record: JHH-DIPG-1 glioma viability, CellTiter-Glo ATP luminescence.
A short description of experiment [10]: growth inhibition of DIPG cells – cell-based, MIPE5.0 library, qHTS (AID 1347068; cut-off not given, nearly all actives have IC50 up to about 30 µM;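 as to IC50: cells exposed to compound for 48 hours before viability readout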). The settings on record: SU-DIPG-XXV viability. A general note: In qHTS, concentration-response curves come from the screen itself.
Experiment [11] in a line: blockers of cellular phospholipid synthesis – cell-based, LOPAC library, screen 4, primary screen (AID 1347384; call rule not given here). The note with it: animal cells, phospholipid biosynthesis inhibition screen; at 10 µM.
Experiment [12] has as its target ATP-dependent translocase ABCB1 (Homo sapiens) (UniProt P08183). The experiment is described as follows: P-glycoprotein substrate transport blockade – cell-based (AID 377; in the data active = fluorescence slope change above about 50%). The settings on record: MDR1-expressing cells, fluorescent substrate accumulation slope; stronger effect = higher value; concentration not given here.
Experiment [13] can be described thus: viability loss in pontine glioma line – cell-based, SU-DIPG-IV, MIPE4.0, CellTiter-Glo, qHTS, dose response (AID 1347063; cut-off not given, nearly all actives have AC50 up to about 30 µM;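 also: compound exposure lasted 48 hours before the viability readout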). The note with it: CellTiter-Glo ATP luminescence.
Experiment [14] has as its system Aerobactin synthetase IucA (Klebsiella pneumoniae). Kind of experiment: inhibition of K. pneumoniae IucA enzyme – biochemical, Tocris library, absorbance (AID 1345561; call rule not given here;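 also: 100% = enzyme without compound and 0% = no enzyme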). The note with it: purified IucA enzyme assay, absorbance (OD) read-out; stronger effect = lower value;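 tested at 8 µM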.
Experiment [15] in a line: GFP-Q80 aggregate reduction, neuronal-like cells, cell-based, NGF-treated PC12, GFPQ80 (AID 1614).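 Also: lower means fewer inclusions and 0 means no inclusions at all.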 The settings on record: PC12 NGF-treated GFP-polyQ80 inclusion reduction.
Experiment [16] is described as follows: viability loss in pontine glioma line – cell-based, SU-DIPG-XIII, MIPE4.0, CellTiter-Glo, qHTS, dose response (AID 1347061; cut-off not given, nearly all actives have AC50 up to about 37 µM;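 also: cells exposed to compound for 48 hours before readout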). The settings on record: CellTiter-Glo ATP luminescence.

Results filed as inconclusive are left out. Activity calls are given as the source filed them. Unless noted, the limit is not given here; nearly all actives have AC50 up to about 26 µM.

Chain of ATP-dependent translocase ABCB1 (Homo sapiens) (P08183 whole entry, looked up): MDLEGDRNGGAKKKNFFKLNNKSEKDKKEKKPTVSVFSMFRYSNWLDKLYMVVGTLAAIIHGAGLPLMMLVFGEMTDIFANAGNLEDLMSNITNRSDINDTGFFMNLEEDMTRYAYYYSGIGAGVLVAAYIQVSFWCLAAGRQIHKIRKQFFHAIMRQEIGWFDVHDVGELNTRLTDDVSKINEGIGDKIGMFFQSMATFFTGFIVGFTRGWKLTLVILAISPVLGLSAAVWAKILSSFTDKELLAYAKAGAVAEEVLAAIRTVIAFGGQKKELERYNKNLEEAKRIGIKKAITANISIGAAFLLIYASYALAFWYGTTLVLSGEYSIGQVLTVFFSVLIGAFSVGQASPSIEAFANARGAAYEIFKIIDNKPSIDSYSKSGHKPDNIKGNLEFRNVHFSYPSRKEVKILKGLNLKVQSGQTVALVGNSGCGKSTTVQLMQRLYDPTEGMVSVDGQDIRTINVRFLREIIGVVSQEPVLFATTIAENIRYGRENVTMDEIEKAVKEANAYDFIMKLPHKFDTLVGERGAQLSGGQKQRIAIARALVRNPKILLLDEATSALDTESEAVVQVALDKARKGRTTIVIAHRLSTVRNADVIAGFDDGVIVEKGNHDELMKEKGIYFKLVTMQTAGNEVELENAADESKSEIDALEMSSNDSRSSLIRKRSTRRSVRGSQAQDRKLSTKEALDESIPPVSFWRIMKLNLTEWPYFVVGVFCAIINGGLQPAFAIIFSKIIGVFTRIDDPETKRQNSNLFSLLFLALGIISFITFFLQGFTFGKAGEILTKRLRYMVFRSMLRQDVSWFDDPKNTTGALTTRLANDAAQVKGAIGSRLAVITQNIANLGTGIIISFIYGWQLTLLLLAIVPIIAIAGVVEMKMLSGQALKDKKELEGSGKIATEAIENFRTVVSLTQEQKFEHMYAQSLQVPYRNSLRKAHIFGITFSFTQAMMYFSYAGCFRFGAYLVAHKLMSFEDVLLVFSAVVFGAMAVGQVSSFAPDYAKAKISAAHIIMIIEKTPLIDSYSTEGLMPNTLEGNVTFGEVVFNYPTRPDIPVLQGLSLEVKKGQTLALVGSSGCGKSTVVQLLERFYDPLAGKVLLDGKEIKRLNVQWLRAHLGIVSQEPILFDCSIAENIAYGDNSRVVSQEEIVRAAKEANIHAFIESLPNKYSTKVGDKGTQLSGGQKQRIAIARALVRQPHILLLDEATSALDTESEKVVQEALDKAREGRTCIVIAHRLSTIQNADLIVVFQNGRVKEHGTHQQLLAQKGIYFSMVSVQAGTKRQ

As for `C[C@]12CCC(=O)C=C1CC[C@@H]1[C@@H]2[C@@H](O)C[C@@]2(C)[C@H]1CC[C@]2(O)C(=O)CO`, the period change in [1] was -0.16 h (inactive). Moreover, in experiment [2], the inhibition (commonly the change of the read-out against control, counted positive when it falls) was -3% (inactive). Also, in experiment [3], the fluorescence ratio (interference) was 1 (inactive). For the same molecule, the result in experiment [4], in experiment [5], in experiment [6], in [7], in experiment [8] and in experiment [9] was inactive. For the same molecule, the result in [10] and in experiment [11] was inactive.
For the molecule `Cc1onc(-c2ccccc2)c1-c1ccc(S(N)(=O)=O)cc1`, the result in experiment [4], in experiment [6], in [7], in experiment [9] and in experiment [10] was inactive.
As to `CC1=C(C(=O)O)N2C(=O)[C@@H](NC(=O)[C@H](N)c3ccccc3)[C@H]2SC1`, the fluorescence slope change in experiment [12] is 94.6% (active).
As to `Cc1cccc(CN2CCN(C(c3ccccc3)c3ccc(Cl)cc3)CC2)c1` (stereo not given), the concentration at half-maximal activity (AC50) (commonly the concentration at which the activity in the assay is half-maximal) in experiment [4] was 23.5 µM (active); in experiment [13], 18.7 µM (active); in [6], 20.9 µM (active); in [8], 20.9 µM (active); in [9], 16.6 µM (active). Besides, the IC50 (as a rule, the concentration needed to halve the response being measured) in [10] was 23.5 µM (active).
As for `CC(C)(C)NC[C@H](O)COc1nsnc1N1CCOCC1`, the remaining activity (commonly the signal under treatment as a percentage of the control signal) in experiment [14] was 95.7% (inactive).
Regarding `CN(C)c1ccc(O)c2c1C[C@H]1C[C@H]3[C@H](N(C)C)C(=O)C(C(N)=O)=C(O)[C@@]3(O)C(=O)C1=C2O`, in [12], the fluorescence slope change was 103% (active). The inclusion score in [15] came out at 0. Besides, the outcome in experiment [5], in [8], in experiment [9] and in experiment [10] was inactive.
The molecule `COc1ccc2cc(CCC(C)=O)ccc2c1` came in with an inclusion score in [15] of 2.
`CC(=O)[C@H]1CC[C@H]2[C@@H]3C[C@H](C)C4=CC(=O)CC[C@]4(C)[C@H]3[C@@H](O)C[C@]12C`: the fluorescence slope change in [12] was 55.7% (active).
As for `C[C@]12C=CC(=O)C=C1CC[C@@H]1[C@@H]2C(=O)C[C@@]2(C)[C@H]1CC[C@]2(O)C(=O)CO`, the outcome in experiment [4], in experiment [16], in [5], in [13], in [6] and in [7] was inactive. Moreover, the molecule was called inactive in experiment [8], in experiment [9] and in experiment [10].
For the molecule `CC[C@H](C)C(=O)O[C@H]1C[C@H](O)C=C2C=C[C@H](C)[C@H](CC[C@@H](O)C[C@@H](O)CC(=O)O)[C@H]21`, the remaining activity in experiment [14] is 123% (inactive). In [4], the AC50 was 23.5 µM (active). Further, the molecule was called inactive in [16], in experiment [13], in experiment [6], in [9] and in [10].
Molecule `CCCN(CCC)S(=O)(=O)c1ccc(C(=O)O)cc1` showed an inclusion score in [15] of 2.
Still for that read-out and setting: then `C[C@@H]1O[C@@H](OC[C@H]2O[C@@H](Oc3c(-c4ccc(O)c(O)c4)oc4cc(O)cc(O)c4c3=O)[C@H](O)[C@@H](O)[C@@H]2O)[C@H](O)[C@H](O)[C@H]1O`, with 2.
As to `CCS(=O)(=O)CCn1c([N+](=O)[O-])cnc1C`, the fluorescence slope change in experiment [12] was 11.6% (inactive).
Turning to `CCCCCCCCCCC[C@@H](C[C@@H]1OC(=O)[C@H]1CCCCCC)OC(=O)[C@H](CC(C)C)NC=O`, the remaining activity in [14] was 84.7% (inactive).
Take `COc1cc([C@@H]2c3cc4c(cc3[C@H](O)[C@H]3COC(=O)[C@H]23)OCO4)cc(OC)c1OC`: the concentration at half-maximal activity (AC50) in [4] was 0.0417 µM (active); in [5], 0.0743 µM (active); in experiment [6], 0.0295 µM (active); in experiment [7], 0.0468 µM (active); in [9], 0.0295 µM (active). The result in experiment [13] was inactive. The IC50 in experiment [10] is 0.0525 µM (active).
For the molecule `OCCN1C[C@H](O)[C@@H](O)[C@H](O)[C@H]1CO`, the call in experiment [4], in experiment [16], in experiment [5], in experiment [13], in [7] and in experiment [8] was inactive. Moreover, the molecule was classed as inactive in experiment [9] and in experiment [10].
In the case of `O=C1[C@H](CC[C@H](O)c2ccc(F)cc2)[C@@H](c2ccc(O)cc2)N1c1ccc(F)cc1`, the result in experiment [4] and in experiment [10] was inactive. Further, the AC50 in experiment [7] was 20.9 µM (active).
Consider `Nc1nc2ncc(CNc3ccc(C(=O)N[C@@H](CCC(=O)O)C(=O)O)cc3)nc2c(=O)[nH]1`, for which the fluorescence slope change in [12] is 5.4% (inactive). This molecule registered an inclusion score in experiment [15] of 1.5.
For the molecule `CCCSc1ccc2nc(NC(=O)OC)[nH]c2c1`, in [12], the fluorescence slope change is 97.2% (active).
As to `CNC(=O)Oc1ccc2c(c1)[C@]1(C)CCN(C)[C@@H]1N2C`, the inclusion score in experiment [15] turned out to be 2. Besides, in experiment [1], the period change was 0.16 h (inactive). Further, the inhibition in experiment [2] is -2% (inactive). Further, in experiment [3], the fluorescence ratio (interference) is 1 (inactive). Also, in experiment [11], the outcome was inactive.
Turning to `CC1(C)O[C@@H]2C[C@H]3[C@@H]4C[C@H](F)C5=CC(=O)C=C[C@]5(C)[C@H]4[C@@H](O)C[C@]3(C)[C@]2(C(=O)CO)O1`, the fluorescence slope change in experiment [12] was 24.8% (inactive). The molecule was classed as inactive in [4], in experiment [6], in experiment [7], in experiment [9] and in [10].
As for `COc1cc2nc(N3CCN(C(=O)c4ccco4)CC3)nc(N)c2cc1OC`, in experiment [2], the inhibition was -1% (inactive). The fluorescence ratio (interference) in [3] was 0.9 (inactive). In addition, the remaining activity in [14] is 96.4% (inactive). The concentration at half-maximal activity (AC50) in [13] is 26.4 µM (active); in experiment [8], 14.8 µM (active). Further, in [11], the molecule was classed as inactive.
Consider `C[C@]12C=CC(=O)C=C1CC[C@@H]1[C@@H]2[C@@H](O)C[C@@]2(C)[C@H]1CC[C@]2(O)C(=O)CO`, for which the result in experiment [4], in [16], in [5], in experiment [6] and in experiment [9] was inactive.
In [15], `CN(C)CCN(Cc1ccccc1)c1ccccn1` showed an inclusion score of 2.
As for `C[C@@H]1CC(=O)NN=C1c1ccc(NN=C(C#N)C#N)cc1`, the AC50 in experiment [13] is 23.5 µM (active); in experiment [6], 18.6 µM (active); in [7], 9.34 µM (active).
In the case of `Nc1nc2ccc(OC(F)(F)F)cc2s1`, the fluorescence slope change in experiment [12] is 60.6% (active). Further, the period change in experiment [1] was 0.11 h (inactive). The inhibition in experiment [2] is -3% (inactive). Also, in [3], the fluorescence ratio (interference) is 0.9 (inactive). In [14], the remaining activity was 83.1% (inactive). Further, the outcome in experiment [4], in experiment [16], in experiment [5], in experiment [6], in experiment [8] and in experiment [11] was inactive. Further, the IC50 in experiment [10] is 20.9 µM (active).
Consider `OCCN(CCO)c1nc(N2CCCCC2)c2nc(N(CCO)CCO)nc(N3CCCCC3)c2n1`, for which the inclusion score in experiment [15] was found to be 2. Also, the period change in [1] is -0.245 h (inactive). Also, the inhibition in experiment [2] is -2% (inactive). Further, the fluorescence ratio (interference) in [3] was 1 (inactive). Also, the remaining activity in experiment [14] was 98% (inactive). In addition, the half-maximal activity concentration (AC50) in experiment [16] is 20.9 µM (active); in [7], 18.6 µM (active). The call in experiment [5] and in experiment [11] was inactive.
`CC(=O)OCC(=O)[C@@]1(O)CC[C@H]2[C@@H]3CCC4=CC(=O)C=C[C@]4(C)[C@H]3[C@@H](O)C[C@@]21C`: the molecule was called inactive in experiment [16], in experiment [5], in [6], in experiment [7], in [8] and in experiment [9]. Besides, in experiment [10], the call was inactive.
Consider `C#C[C@]1(O)CC[C@H]2[C@@H]3CCC4=CC(=O)CC[C@@H]4[C@H]3CC[C@@]21CC`, for which, in experiment [12], the fluorescence slope change was -2.5% (inactive). Besides, the outcome in experiment [4], in experiment [16], in experiment [5], in experiment [13], in experiment [8] and in [9] was inactive. Further, the molecule was called inactive in experiment [10].
